Screening results (PubChem BioAssay)
Pf Dd2 inh: P. falciparum Dd2 growth inhibitors, primary screen, SYBR Green fluorescence, single dose replicates; 72 h; hits give low values; AID 1159554, 2015; activity change, % at 10 µM; 2.3% of 94,000 active; in the data active = activity change below about -80%; inconclusive = no clear call, values can overlap the other calls
C diff growth: C. difficile growth inhibitors, primary screen, HTS; 0.25% of 86,000 active; growth activity, negative = inhibition, % at 16 µg/mL (by protocol); Clostridium difficile clinical isolate growth, OD600, 24 h; hits give low values; AID 1259249, 2017;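 active = mean growth activity at or below -80% and every replicate also at or below -80%; inconclusive = mean at or below -80% but some replicate above -80%; inactive = mean growth activity above -80%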
Hits are given with their value; – = inactive; ? = inconclusive; · = not tested or not shown; ! = a repeat was not active. Rows were chosen to be rich in hits. Some 2.4% of all compounds tested hit in one or more screens of this group.

SMILES	Pf Dd2 inh	C diff growth
N#C[C@@H]1[C@H](c2ccc(C#CC3CCCC3)cc2)[C@H](CO)N1S(=O)(=O)c1ccccc1	–	–
CCCN1[C@@H]2c3ccc(-c4ccncc4)c(=O)n3C[C@@H]2[C@@H](CO)[C@@H]1C(=O)OC	–	–
COc1cccc(S(=O)(=O)N2CC3(CCN(C)CC3)c3c([nH]c4cc(OC)ccc34)[C@H]2CO)c1	–	–
CN(C)CC#Cc1ccc([C@H]2[C@H](CO)N3CCCCN(C(=O)CN(C)C)C[C@@H]23)cc1	-89	–
O=C(C[C@@H]1CC[C@H]2[C@@H](COC[C@@H](O)CN2C(=O)Nc2ccc(Cl)c(Cl)c2)O1)NC1CCC1	·	-102.4!
COc1ccc(S(=O)(=O)Nc2ccc3c(c2)C(=O)N([C@@H](C)CO)C[C@@H](C)[C@@H](CN(C)C(=O)c2ccccc2)OCCCC[C@H](C)O3)cc1	–	–
COc1ccccc1-c1ccccc1[C@H]1[C@H](C#N)N(C(=O)C2CCC2)[C@H]1CO	-85	–
O=C(C[C@H]1CC[C@@H]2[C@H](COC[C@H](O)CN2C(=O)Nc2ccc(Cl)c(Cl)c2)O1)NCc1ccc(F)cc1	–	-91.0
CCC(=O)Nc1ccc2c(c1)C(=O)N(C)C[C@H](OC)[C@H](C)CN(Cc1cccnc1)[C@H](C)CO2	–	–
CCCN(C)C[C@@H]1Oc2ncc(C#Cc3ccc(F)cc3)cc2C(=O)N([C@H](C)CO)C[C@@H]1C	–	–
O=S(=O)(NCC[C@H]1CC[C@@H](NS(=O)(=O)c2cccc(F)c2)[C@@H](CO)O1)c1cccc(F)c1	–	–
C[C@H]1CN([C@@H](C)CO)S(=O)(=O)c2ccc(C#Cc3ccncc3)cc2O[C@H]1CN(C)C(=O)C1CCOCC1	–	–
C[C@@H]1CCCCO[C@@H](CN(C)S(=O)(=O)c2cccs2)[C@@H](C)CN([C@@H](C)CO)C(=O)c2cc(NC(=O)c3ccccc3)ccc2O1	–	–
O=C(c1cccc(F)c1)N1CC[C@H]2[C@H](CO)Nc3ccc(-c4cccc(F)c4)cc3[C@H]21	–	–
CCC(=O)N[C@H]1CC[C@H](CCNC(=O)Nc2ccc(C(F)(F)F)cc2)O[C@@H]1CO	–	·
CC(C)NC(=O)N1Cc2cc(C(=O)NC3Cc4ccccc4C3)nc(-c3cccc(-c4cccnc4)c3)c2[C@@H]1CCO	·	–
C[C@@H]1CCCCO[C@H](CN(C)Cc2ccc(C(=O)Nc3ccccc3N)cc2)[C@@H](C)CN([C@H](C)CO)C(=O)c2cc(NS(=O)(=O)c3cccs3)ccc2O1	-87.2	–
C[C@H]1CN([C@@H](C)CO)C(=O)c2cc(/C=C/c3ccccc3)cnc2O[C@@H]1CN(C)S(=O)(=O)c1cccs1	–	–
CC(C)CC#Cc1cnc2c(c1)C(=O)N([C@H](C)CO)C[C@@H](C)[C@H](CN(C)Cc1ccccc1F)O2	–	–
C[C@@H]1CCCCO[C@@H](CN(C)C(=O)Nc2ccccc2)[C@@H](C)CN([C@H](C)CO)C(=O)c2cc(NC(=O)NC3CCCCC3)ccc2O1	–	·
O=C(Cc1ccncc1)Nc1ccc2c(c1)[C@@H]1C[C@@H](CC(=O)NC3CCCC3)O[C@H](CO)[C@@H]1O2	–	·
COc1ccc2c3c([nH]c2c1)[C@@H](CO)N(Cc1cccc(F)c1)CC31CCN(Cc2ccccn2)CC1	-92	–
C[C@@H]1CN([C@H](C)CO)C(=O)c2c(c3ccccc3n2C)-c2ccccc2CO[C@H]1CN(C)S(=O)(=O)c1ccc(Cl)cc1	-84.1	·
C[C@@H]1CCCCO[C@H](CN(C)C(=O)Nc2cccc3ccccc23)[C@@H](C)CN([C@@H](C)CO)C(=O)c2cc(NC(=O)Nc3ccc(C(F)(F)F)cc3)ccc2O1	-81	–
Cc1cccc(-c2ccc([C@H]3[C@H](CO)N4C(=O)CN(C(=O)NC5CCCCC5)C[C@@H]34)cc2)c1	–	–
SMILES	Pf Dd2 inh	C diff growth
CC(C)NC(=O)Nc1cccc2c1O[C@H](CN(C)Cc1ccc(C(=O)Nc3ccccc3N)cc1)[C@H](C)CN([C@H](C)CO)C2=O	–	–
C[C@@H]1CN([C@@H](C)CO)C(=O)c2c(c3ccccc3n2C)-c2ccccc2CO[C@H]1CN(C)C(=O)c1ccc(F)cc1	–	·
COc1ccc2c3c(n(C)c2c1)[C@H](CO)N(C(=O)C1CCOCC1)CC31CN(C(=O)C2CCOCC2)C1	–	–
C[C@H](CO)N1C[C@H](C)[C@H](CN(C)S(=O)(=O)c2ccc(Cl)cc2)OCc2ccccc2-c2c(n(C)c3ccccc23)C1=O	-93.6	–
CO[C@@H]1CN(C)C(=O)c2cc(NC(=O)C3CCOCC3)ccc2OC[C@H](C)N(CC2CC2)C[C@H]1C	–	·
C[C@H](CO)N1C[C@H](C)[C@H](CN(C)C(=O)CCCN(C)C)OCc2cn(nn2)CCCC1=O	–	–
C[C@H](CO)N1C[C@H](C)[C@H](CN(C)C(=O)Nc2cc(F)ccc2F)Oc2cc(/C=C/c3ccccc3)ccc2S1(=O)=O	-88	–
COC(=O)C[C@H]1CC[C@H]2[C@@H](COc3ccc(NC(=O)Cc4cccs4)cc3C(=O)N2C)O1	·	–
C[C@H](CO)N1C[C@H](C)[C@@H](CN(C)C(=O)Cc2ccncc2)Oc2ncc(C#C[C@@H](C)O)cc2C1=O	–	–
COCCNC(=O)C[C@@H]1CC[C@@H](NC(=O)NC2CCCCC2)[C@H](CO)O1	–	–
O=C(C[C@H]1CC[C@H](NC(=O)Nc2ccc3c(c2)OCO3)[C@@H](CO)O1)NCc1ccccc1	–	–
COc1ccc(S(=O)(=O)Nc2ccc3c(c2)C(=O)N([C@H](C)CO)C[C@H](C)[C@H](CN(C)Cc2ccc(C(=O)O)cc2)OCCCC[C@@H](C)O3)cc1	–	–
O=C(c1ccc2c(c1)OCO2)N1CC2(C1)[C@@H](c1ccccc1)[C@@H](CO)N2C(=O)C1CC1	–	–
COc1ccc(NC(=O)Nc2ccc3c(c2)C(=O)N([C@H](C)CO)C[C@@H](C)[C@H](CN(C)S(=O)(=O)c2ccc(OC)cc2)OCCCC[C@@H](C)O3)cc1	–	–
O=C(NCCc1ccccc1)[C@@H]1[C@@H](CO)[C@@H]2Cn3c(ccc(-c4ccccc4)c3=O)[C@H]1N2	–	–
O=C(C[C@@H]1CC[C@@H]2[C@H](COC[C@@H](O)CN2S(=O)(=O)c2ccccc2)O1)NCc1ccc(-c2ccccc2)cc1	-90.5	–
COCC(=O)Nc1ccc2c(c1)C(=O)N(C)C[C@@H](OC)[C@H](C)CN(C(C)=O)[C@@H](C)CO2	–	–
C/C=C/c1ccc2c(c1)[C@@H]1[C@@H](CCN1S(=O)(=O)c1ccccc1C)[C@H](CO)N2	-86	–
O=C([C@@H]1N[C@@H]2c3ccc(C4=CCCC4)c(=O)n3C[C@@H]2[C@H]1CO)N1CCc2ccccc2C1	–	–
COc1ccc(CN(C)C[C@@H]2OCCCC[C@H](C)Oc3ccc(NC(=O)Nc4cccc5ccccc45)cc3C(=O)N([C@H](C)CO)C[C@H]2C)cc1	-90	-94
Cc1ccc(S(=O)(=O)N(C)C[C@@H]2OCCCC[C@@H](C)Oc3ccc(NC(=O)Nc4cccc5ccccc45)cc3C(=O)N([C@@H](C)CO)C[C@H]2C)cc1	–	–
